# Experimental data published in the supplement of paper PMC3334620.
# In all, about 33,000 sequences were measured (“E-score (-0.5 to 0.5)”: median about -0.017, highest 2% from about 0.3 on). Shown is part of a subset that was picked to be rich in the highest values.
# Molecular target: T1, Sut1 (UniProt P53032)
# T1 sequence: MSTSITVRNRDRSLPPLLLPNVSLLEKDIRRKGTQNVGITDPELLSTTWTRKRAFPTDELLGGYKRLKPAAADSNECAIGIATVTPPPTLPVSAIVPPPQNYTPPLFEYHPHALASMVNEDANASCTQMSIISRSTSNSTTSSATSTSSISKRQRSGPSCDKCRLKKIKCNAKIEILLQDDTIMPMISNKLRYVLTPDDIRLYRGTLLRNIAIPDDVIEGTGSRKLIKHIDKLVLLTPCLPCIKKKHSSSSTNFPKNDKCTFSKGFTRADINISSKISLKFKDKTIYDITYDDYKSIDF
# Experiment: PBM E-score (8-mer binding enrichment) (E-score (-0.5 to 0.5)); higher = stronger / more preferred TF binding
# Conditions: protein concentration: 200 nM; construct: GST-full length
# Summary of the method: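 Yeast transcription factors, full-length or as DNA-binding domains, were expressed with a GST tag using PURExpress in vitro transcription/translation. At about 100-200 nM they were applied to universal all-10-mer Agilent arrays, double-stranded by primer extension on fresh or once-stripped slides. Fluorescent anti-GST detected bound protein, and masliner normalised the scans. E-scores for ungapped eight-base words, pooled with reverse complements, came from the Universal PBM Analysis Suite.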
row,Sequence,PBM E-score
1,CACCTTGC,0.00165
2,AGTACTCA,0.0483
3,AACCGAGA,0.195
4,GGTCTCGA,0.00072
5,ATTCCCTA,0.11
6,ATACTCCG,0.487
7,ACTTCAAG,0.0849
8,GGCTCCAA,0.00981
9,GGTCCGTA,0.253
10,TCCGGCAA,0.33
11,CGGAATAA,0.306
12,ACCCACTC,0.00249
13,CAGCCTGA,-0.275
14,GATATTGA,0.234
15,AGTCTCCA,-0.229
16,CTTTCGTA,0.0877
17,ATAAACTC,0.315
18,GTAACGCA,0.021
19,ACTCTCCG,0.27
20,ATGTTGAA,0.131
21,GGTCCAAA,-0.168
22,ATTCCGGC,0.177
23,AACGGACG,0.0275
24,CGTACGAG,-0.098
25,ATGCCGGG,-0.0609

row,Sequence,PBM E-score
1,CGAGGAAG,0.0543
2,ATTAACAC,0.302
3,CACTCCCG,-0.0356
4,CCGCTCAA,-0.078
5,ACCAACGC,0.014
6,GCTTAAGA,0.00411
7,CGGATAAC,0.264
8,CAACCGGC,-0.0694
9,GGGAGTAA,0.0687
10,GAAAGTCC,0.326
11,AAGGGTCT,-0.114
12,AGTCCAAA,0.169
13,AACTAACC,0.336
14,TATACGGA,0.312
15,GCTCATGA,-0.172
16,CAGTCCGC,0.196
17,TAATATCA,0.306
18,GACGCGTC,-0.325
19,ATTCTCCC,-0.0729
20,GTACGGAC,0.297
21,GCCCAGCC,-0.184
22,GAAACTTA,0.307
23,AGTTTTAA,0.341
24,GATGGTGA,-0.174
25,GGCTGGAC,-0.278

row,Sequence,PBM E-score
1,ATAAATAC,0.275
2,CGGACAAC,0.309
3,GGAAGTCC,0.159
4,CCCGAGGA,-0.118
5,CCGGAACG,0.202
6,GACTCCAA,-0.0971
7,GACACTGA,0.0506
8,AAAACTAG,0.0495
9,TCCGAAGA,0.39
10,CCCGGACG,-0.12
11,CATATGTC,-0.0849
12,CAGTATAG,0.0135
13,CATAGGGA,-0.0219
14,CTTATTTC,0.207
15,ATCAGATG,-0.0902
16,ATGCAGCA,-0.134
17,AAATATTC,0.207
18,AGCTATCA,-0.0476
19,GGGCGAAA,0.0444
20,GCGATCCA,-0.121
21,CGCGCCTC,0.0917
22,GAGTCGGC,0.00136
23,CCCCGAAA,0.301
24,CTTCCATA,0.00613
25,CCGTTCTC,0.0465

row,Sequence,PBM E-score
1,CTTATGTA,0.16
2,GACACCCA,-0.118
3,ACATCTAT,0.17
4,TACCGGGA,0.229
5,CTCATTAA,0.119
6,ATTGCGAC,0.0862
7,ACTTGGTC,0.183
8,GATACGCA,-0.141
9,GCAGCACC,0.0294
10,ATTAGATA,0.175
11,ACGCCTCG,-0.115
12,AAATGATG,0.16
13,AGCTCCGA,0.464
14,TGATAAAA,0.283
15,AAATAATC,0.235
16,ATTCCAAG,0.0681
17,TAAACTAA,0.323
18,GACCGGCA,-0.308
19,ATATAGAG,0.0735
20,AATAATAT,0.346
21,TCTCCAAA,-0.0978
22,AAGTCTGA,-0.193
23,AGACCTCC,-0.207
24,AATGTCCG,0.447
25,ATCTAGGG,-0.097

row,Sequence,PBM E-score
1,CTTACTCC,0.365
2,AAGACTAA,0.0716
3,CAATATGA,0.181
4,ATCTCGGG,0.0127
5,AGCTCCCG,-0.173
6,CATCCACC,-0.0255
7,CCAGCTGG,-0.188
8,TATCCGGA,0.39
9,GTGGGAAA,-0.0448
10,AGACTTGA,0.0388
11,GCACCCAC,-0.155
12,CCGGACTA,0.48
13,CAACCCGG,-0.157
14,ATCGGACG,0.0416
15,ACTTGGGG,-0.203
16,AAGCTCCT,-0.112
17,GGAGACAA,0.0139
18,ACCTCCGC,-0.104
19,CAATTCAA,0.0614
20,CGGGTTGA,-0.223
21,CAGTGGTC,-0.165
22,AGGAGTAC,-0.106
23,TCGGTGAA,0.0263
24,GTTCGGAA,0.289
25,ATGCAATC,0.102

row,Sequence,PBM E-score
1,CTAGGCTC,-0.149
2,AGGAGAAG,-0.165
3,GACTATGC,0.0066
4,AACTTATA,0.31
5,ACCCAAAT,0.00677
6,ATAGTGGG,-0.0539
7,ACTGGATC,-0.0162
8,GCTAGGGA,-0.308
9,CTCCGCTA,0.301
10,AGGATTTG,0.0444
11,GTAATTCA,0.182
12,CTCCGCAC,0.306
13,GAAACGCA,0.026
14,CTTCTGGA,-0.0307
15,GGCCGAGA,0.0849
16,AGGGGATC,-0.134
17,GCTACTCA,0.0293
18,GCTCCCCC,-0.444
19,AACGGAAT,0.294
20,AATCCGGA,0.368
21,GAAGTCTA,0.0111
22,CCCGGGCA,-0.229
23,GTAATAAA,0.284
24,AGTTTAAA,0.335
25,ACCGGAGA,0.43

row,Sequence,PBM E-score
1,TGGTTAAA,0.159
2,GAGTTGAA,0.18
3,GCGCCCGA,-0.17
4,CCGCCTAG,-0.166
5,CCCACTAG,-0.248
6,CCTCGGAA,0.215
7,ACCTTGCT,-0.0591
8,ACCGACAA,0.0505
9,ATGGTCGG,0.0544
10,AAGTCCGT,0.487
11,CCTGTCAA,-0.085
12,ATCGCAAA,0.0837
13,CGGACTGC,0.377
14,ATGAGCTA,0.0367
15,GATGCTAA,0.0485
16,TATTTCAA,0.301
17,TTATATAA,0.358
18,CCGGAAGA,0.312
19,CTGCGAGC,-0.126
20,ATGGCCGG,-0.0767
21,AACCAGTC,0.173
22,GTCCTCAC,-0.0725
